# Data from the supplement of paper PMC6897291.
# Where a name gives a salt, the structure may show the parent alone.
# What was measured:
# [1] = test system: RIVA; assay: growth inhibition by drug plus 177Lu-lilotomab satetraxetan (1 - RLU/untreated control) (fraction); higher = stronger inhibition; settings: 177Lu-lilotomab satetraxetan 0.5 ug/ml
# How it was run: (§1)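 Plates pre-printed with the Selleck Cambridge Cancer Compound library at 10/100 nM (RIVA) or 10/1,000 nM (U-2932) received 3,000 cells/well. These cells had been washed after 18 h untreated or with a radiolabelled anti-CD37 antibody conjugate (~600 MBq/mg; 0.5 µg/ml RIVA, 1 µg/ml U-2932). Growth inhibition was obtained from RealTime-Glo luminescence in relation to untreated no-drug wells. Each daily read from day 3, taken after 1 h at 37°C, was converted as 1 − RLU/mean of 48 such wells per plate.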
# [2] = test system: U-2932; assay: growth inhibition by drug alone (1 - RLU/untreated control) (fraction); higher = stronger inhibition; settings: 177Lu-lilotomab satetraxetan 0 ug/ml
# How it was run: as §1
# [3] = test system: RIVA; assay: as above; settings: 177Lu-lilotomab satetraxetan 0 ug/ml
# How it was run: as §1
# [4] = test system: U-2932; assay: growth inhibition by drug plus 177Lu-lilotomab satetraxetan (1 - RLU/untreated control) (fraction); higher = stronger inhibition; settings: 177Lu-lilotomab satetraxetan 1 ug/ml
# How it was run: as §1
Compound,"growth inhibition by drug plus 177Lu-lilotomab satetraxetan ([1]; 100 nM, time (day): 5)","growth inhibition by drug plus 177Lu-lilotomab satetraxetan ([1]; 100 nM, time (day): 6)","growth inhibition by drug alone ([2]; 10 nM, time (day): 3)","growth inhibition by drug alone ([2]; 10 nM, time (day): 4)","growth inhibition by drug alone ([2]; 10 nM, time (day): 5)","growth inhibition by drug alone ([2]; 10 nM, time (day): 6)","growth inhibition by drug alone ([2]; 1000 nM, time (day): 3)","growth inhibition by drug alone ([2]; 1000 nM, time (day): 4)","growth inhibition by drug alone ([2]; 1000 nM, time (day): 5)","growth inhibition by drug alone ([2]; 1000 nM, time (day): 6)","growth inhibition by drug alone ([3]; 10 nM, time (day): 3)","growth inhibition by drug alone ([3]; 10 nM, time (day): 4)","growth inhibition by drug alone ([3]; 10 nM, time (day): 5)","growth inhibition by drug alone ([3]; 10 nM, time (day): 6)","growth inhibition by drug alone ([3]; 100 nM, time (day): 3)","growth inhibition by drug alone ([3]; 100 nM, time (day): 4)","growth inhibition by drug alone ([3]; 100 nM, time (day): 5)","growth inhibition by drug alone ([3]; 100 nM, time (day): 6)","growth inhibition by drug plus 177Lu-lilotomab satetraxetan ([4]; 10 nM, time (day): 3)","growth inhibition by drug plus 177Lu-lilotomab satetraxetan ([4]; 10 nM, time (day): 4)","growth inhibition by drug plus 177Lu-lilotomab satetraxetan ([4]; 10 nM, time (day): 5)","growth inhibition by drug plus 177Lu-lilotomab satetraxetan ([4]; 10 nM, time (day): 6)","growth inhibition by drug plus 177Lu-lilotomab satetraxetan ([4]; 1000 nM, time (day): 3)","growth inhibition by drug plus 177Lu-lilotomab satetraxetan ([4]; 1000 nM, time (day): 4)","growth inhibition by drug plus 177Lu-lilotomab satetraxetan ([4]; 1000 nM, time (day): 5)","growth inhibition by drug plus 177Lu-lilotomab satetraxetan ([4]; 1000 nM, time (day): 6)","growth inhibition by drug plus 177Lu-lilotomab satetraxetan ([1]; 10 nM, time (day): 3)","growth inhibition by drug plus 177Lu-lilotomab satetraxetan ([1]; 10 nM, time (day): 4)","growth inhibition by drug plus 177Lu-lilotomab satetraxetan ([1]; 10 nM, time (day): 5)","growth inhibition by drug plus 177Lu-lilotomab satetraxetan ([1]; 10 nM, time (day): 6)","growth inhibition by drug plus 177Lu-lilotomab satetraxetan ([1]; 100 nM, time (day): 3)","growth inhibition by drug plus 177Lu-lilotomab satetraxetan ([1]; 100 nM, time (day): 4)"
"Nc1ccccc1NC(=O)c1ccc(CNC(=O)OCc2cccnc2)cc1 [Entinostat (MS-275, SNDX-275)]",0.628,0.595,–,–,–,–,–,–,–,–,–,–,–,–,–,–,–,–,–,–,–,–,–,–,–,–,–,–,–,–,–,–
COc1ccc(CCN(C)CCCOc2ccc(S(=O)(=O)c3c(C(C)C)n(C)c4ccccc34)cc2)cc1OC,0.542,0.544,0.0869,0.0667,0.0917,-0.0299,0.0603,0.0699,-0.0056,-0.132,0.00966,0.000445,-0.0789,-0.342,-0.377,-0.25,-0.308,-0.545,0.0456,0.0938,0.156,0.171,0.135,0.145,0.18,0.298,0.605,0.642,0.664,0.661,0.48,0.536
CC1(C)CNc2cc(NC(=O)c3cccnc3NCc3ccncc3)ccc21 [Motesanib Diphosphate],0.536,0.512,0.0212,-0.0392,-0.0873,-0.298,-0.0958,-0.0733,-0.118,-0.248,-0.0638,-0.211,-0.283,-0.584,-0.22,-0.341,-0.349,-0.452,-0.0309,-0.0326,-0.0402,0.00139,-0.132,-0.033,-0.00123,0.0914,0.361,0.516,0.536,0.546,0.45,0.537
COc1ccc2c(c1)CCC1C2CCC2(C)C(NCCCCCCN3C(=O)C=CC3=O)CCC12 (configuration not stated),0.571,0.58,0.079,0.0406,0.0171,-0.0318,-0.0546,0.0273,-0.0312,-0.361,-0.042,-0.062,-0.0736,-0.13,-0.374,-0.291,-0.321,-0.444,0.00613,0.0631,0.103,0.161,-0.0126,0.0436,0.0468,0.107,0.506,0.561,0.586,0.598,0.502,0.567
Cn1cnc2c(F)c(Nc3ccc(Br)cc3Cl)c(C(=O)NOCCO)cc21 [AZD6244 (Selumetinib)],0.316,0.307,0.124,0.0689,-0.0711,0.0468,0.116,0.112,-0.011,0.127,0.0177,-0.0269,-0.137,-0.558,-0.313,-0.239,-0.319,-0.531,-0.00544,0.0596,0.0509,0.056,0.15,0.192,0.203,0.285,0.452,0.491,0.497,0.504,0.277,0.359
COc1cc(Nc2ncc3c(n2)-c2ccc(Cl)cc2C(c2c(F)cccc2OC)=NC3)ccc1C(=O)O [MLN8237 (Alisertib)],0.845,0.873,0.00882,-0.00518,-0.0513,-0.269,0.101,0.128,0.153,0.291,-0.00668,-0.0776,-0.136,-0.266,0.624,0.553,0.569,0.599,0.0071,0.0562,0.0508,0.126,0.21,0.278,0.316,0.459,0.398,0.551,0.559,0.572,0.754,0.81
CCN[C@H]1C[C@H](C)S(=O)(=O)c2sc(S(N)(=O)=O)cc21 [Dorzolamide HCL],0.389,0.37,-0.0781,-0.0488,-0.0257,0.0748,0.15,0.182,0.141,0.205,-0.103,-0.133,-0.166,-0.25,-0.0335,-0.0982,-0.134,-0.179,-0.0513,-0.0344,-0.00192,0.152,0.0973,0.164,0.191,0.279,0.311,0.443,0.471,0.489,0.267,0.375
Cn1cc(C2=C(c3ccc(Cl)cc3Cl)C(=O)NC2=O)c2ccccc21,0.502,0.492,-0.00858,0.00823,0.113,-0.0764,-0.0209,-0.0468,-0.0762,-0.00785,-0.0583,-0.11,-0.108,-0.172,-0.488,-0.393,-0.389,-0.481,-0.0696,0.00483,0.017,-0.0529,0.0138,0.0592,0.059,0.146,0.449,0.533,0.546,0.555,0.465,0.512
CCN1CCN(Cc2ccc(-c3cc4c(N[C@H](C)c5ccccc5)ncnc4[nH]3)cc2)CC1,0.435,0.409,-0.00148,0.0172,0.023,0.0324,-0.166,-0.174,-0.287,-0.315,-0.0711,-0.0709,-0.153,-0.452,-0.2,-0.171,-0.217,-0.348,-0.00551,0.0118,0.0153,0.0829,-0.206,-0.119,-0.121,-0.0824,0.45,0.538,0.553,0.545,0.314,0.416
CCCC(=O)[O-].[Na+] [Sodium butyrate],0.506,0.493,-0.0432,-0.057,-0.0778,-0.0762,-0.0747,-0.0522,-0.0783,-0.149,-0.23,-0.252,-0.304,-0.546,-0.245,-0.343,-0.3,-0.374,-0.0586,-0.0574,-0.0479,-0.015,-0.0238,0.0387,0.0442,0.139,0.36,0.484,0.502,0.51,0.431,0.486
CCn1c(-c2nonc2N)nc2c(C#CC(C)(C)O)ncc(OC[C@H]3CCCNC3)c21,0.42,0.413,0.0651,0.0169,-0.0977,-0.22,0.654,0.769,0.826,0.861,0.0369,-0.0639,-0.133,-0.326,-0.134,-0.204,-0.217,-0.34,-0.0148,0.000859,-0.00972,0.0167,0.596,0.736,0.792,0.836,0.28,0.464,0.475,0.494,0.315,0.41
CN1CCN(c2cccc(Nc3nc4c(-c5ccc(S(C)(=O)=O)cc5)cccn4n3)c2)CC1,0.425,0.401,0.0344,0.0428,0.0368,0.113,0.028,0.0442,0.0461,0.102,-0.0335,-0.0683,-0.203,-0.505,-0.0314,-0.0426,-0.0675,-0.155,0.0292,0.0656,0.062,0.17,-0.0239,0.0604,0.101,0.21,0.369,0.484,0.496,0.524,0.396,0.419
O=c1cc(N2CCOCC2)oc2c(-c3cccc4c3sc3ccccc34)cccc12,0.523,0.529,0.114,0.0778,-0.0783,-0.126,0.206,0.176,0.0314,-0.00386,0.21,0.183,0.173,-0.0317,-0.363,-0.241,-0.261,-0.43,0.0719,0.131,0.166,0.2,0.312,0.318,0.34,0.421,0.597,0.621,0.62,0.635,0.447,0.499
CNC(=O)c1ccc(N2C(=S)N(c3ccc(C#N)c(C(F)(F)F)c3)C(=O)C2(C)C)cc1F [MDV3100 (Enzalutamide)],0.553,0.556,0.0921,0.0374,-0.126,-0.107,0.019,0.0335,-0.0413,-0.0245,0.0909,0.0471,0.0315,-0.246,-0.0634,-0.143,-0.144,-0.21,0.0217,0.0789,0.128,0.16,0.0172,0.0892,0.116,0.182,0.559,0.587,0.59,0.602,0.519,0.555
CC(C)(C#N)c1cc(Cn2cncn2)cc(C(C)(C)C#N)c1 [Anastrozole],0.523,0.499,0.105,0.0583,0.0212,-0.021,0.0109,0.046,-0.0146,-0.259,0.0128,-0.01,-0.0521,-0.213,-0.0495,-0.0262,-0.0644,-0.17,0.0156,0.039,0.0695,0.0754,-0.103,0.0124,-0.0136,-0.0141,0.481,0.583,0.593,0.583,0.423,0.506
Oc1nc(-c2ccc(C(F)(F)F)cc2)nc2c1CSCC2,0.521,0.496,0.0264,0.0499,-0.0107,-0.0367,0.0107,0.081,0.0386,-0.0985,-0.012,-0.067,-0.12,-0.313,-0.101,-0.117,-0.135,-0.199,-0.00592,0.0339,0.0301,0.0994,-0.0747,0.0641,0.0547,0.062,0.347,0.483,0.51,0.519,0.424,0.518
